# Test results reported in ChEMBL document CHEMBL4513141, “CO-ADD screening of NIH (USA) - Clinical Collection” (2021).
# Entries with a potency or affinity are not part of this list.
# What was measured:
# Klebsiella pneumoniae = conditions: Concentration 20 uM; ASSAY_TEST Inhibition of Bacterial Growth; detection method Absorption (OD600); MEDIA CAMHB; plate type 384well; NBS; CORNING #3640; time 18 hr
# Candida albicans = conditions: 20 µM
# Cryptococcus neoformans = conditions: Concentration 20 uM; ASSAY_TEST Inhibition of Fungal Growth; detection method Resazurin; Absorption (OD600-OD570); plate type 384well; NBS; CORNING #3640
structure (smiles),measurement,setting,value
CCOC(=O)[C@H](CCc1ccccc1)N[C@@H](C)C(=O)N1[C@H](C(=O)O)C[C@@H]2CCC[C@@H]21,Inhibition,Klebsiella pneumoniae,20.74%
same,Inhibition,Candida albicans,1.9%
same,Inhibition,Cryptococcus neoformans,-1.7%
CN1CCCC(n2nc(Cc3ccc(Cl)cc3)c3ccccc3c2=O)CC1.Cl (stereo not given) [AZELASTINE HYDROCHLORIDE],Inhibition,Klebsiella pneumoniae,-1%
same,Inhibition,Candida albicans,4.45%
same,Inhibition,Cryptococcus neoformans,4.19%
O=C1c2c(O)cc(O)cc2O[C@H](c2ccc(O)c(O)c2)[C@@H]1O,Inhibition,Klebsiella pneumoniae,9.75%
same,Inhibition,Candida albicans,3.45%
same,Inhibition,Cryptococcus neoformans,-8.67%
C[C@]12C=CC(=O)C=C1CC[C@@H]1[C@@H]2[C@@H](O)C[C@@]2(C)[C@H]1CC[C@]2(O)C(=O)CO [PREDNISOLONE],Inhibition,Klebsiella pneumoniae,15.03%
same,Inhibition,Candida albicans,1.1%
same,Inhibition,Cryptococcus neoformans,-7.92%
CC(C)C[C@H](NC(=O)[C@@H](O)[C@H](N)Cc1ccccc1)C(=O)O [UBENIMEX],Inhibition,Klebsiella pneumoniae,12.45%
same,Inhibition,Candida albicans,0.73%
same,Inhibition,Cryptococcus neoformans,-0.18%
Nc1nc(O)c2ncn(CCC(CO)CO)c2n1 [PENCICLOVIR],Inhibition,Klebsiella pneumoniae,17.55%
same,Inhibition,Candida albicans,0.56%
same,Inhibition,Cryptococcus neoformans,-9.17%
Cc1cccc(C)c1NC(=O)C1CCCCN1C.Cl (stereo not given) [MEPIVACAINE HYDROCHLORIDE],Inhibition,Klebsiella pneumoniae,9.49%
same,Inhibition,Candida albicans,-0.43%
same,Inhibition,Cryptococcus neoformans,-0.84%
COc1ccc(OC)c(C(O)CNC(=O)CN)c1.Cl (stereo not given) [MIDODRINE HYDROCHLORIDE],Inhibition,Klebsiella pneumoniae,8.37%
same,Inhibition,Candida albicans,2.18%
same,Inhibition,Cryptococcus neoformans,-10.49%
Cl.O=C1c2c(O)ccc(O)c2C(=O)c2c(NCCNCCO)ccc(NCCNCCO)c21,Inhibition,Klebsiella pneumoniae,7.11%
same,Inhibition,Candida albicans,-4.12%
same,Inhibition,Cryptococcus neoformans,21.29%
C[C@H](CS)C(=O)N1CCC[C@H]1C(=O)O [CAPTOPRIL],Inhibition,Klebsiella pneumoniae,9.36%
same,Inhibition,Candida albicans,2.59%
same,Inhibition,Cryptococcus neoformans,1.67%
COc1cc2nc(N3CCN(C(=O)C4COc5ccccc5O4)CC3)nc(N)c2cc1OC (stereo not given) [DOXAZOSIN],Inhibition,Klebsiella pneumoniae,13.22%
same,Inhibition,Candida albicans,3.14%
same,Inhibition,Cryptococcus neoformans,2.35%
CC(=O)O[C@@]12CO[C@@H]1C[C@H](O)[C@@]1(C)C(=O)[C@H](O)C3=C(C)[C@@H](OC(=O)[C@H](O)[C@@H](NC(=O)OC(C)(C)C)c4ccccc4)C[C@](O)([C@@H](OC(=O)c4ccccc4)[C@H]21)C3(C)C,Inhibition,Klebsiella pneumoniae,11.64%
same,Inhibition,Candida albicans,1.38%
same,Inhibition,Cryptococcus neoformans,-6.01%
CCC1=C(C)CN(C(=O)NCCc2ccc(S(=O)(=O)NC(=O)N[C@H]3CC[C@H](C)CC3)cc2)C1=O [GLIMEPIRIDE],Inhibition,Klebsiella pneumoniae,11.97%
same,Inhibition,Candida albicans,1.98%
same,Inhibition,Cryptococcus neoformans,-2.89%
CCOc1cc(CC(=O)N[C@@H](CC(C)C)c2ccccc2N2CCCCC2)ccc1C(=O)O [REPAGLINIDE],Inhibition,Klebsiella pneumoniae,3.14%
same,Inhibition,Candida albicans,4.01%
same,Inhibition,Cryptococcus neoformans,-6.91%
OCc1cccnc1 [NICOTINYL ALCOHOL],Inhibition,Klebsiella pneumoniae,6.16%
same,Inhibition,Candida albicans,2.84%
same,Inhibition,Cryptococcus neoformans,-7.14%
CCC1=C[C@H]2CN(C1)Cc1c([nH]c3ccccc13)[C@@](C(=O)OC)(c1cc3c(cc1OC)N(C)[C@H]1[C@@](O)(C(=O)OC)[C@H](OC(C)=O)[C@]4(CC)C=CCN5CC[C@]31[C@@H]54)C2.O=C(O)C(O)C(O)C(=O)O.O=C(O)C(O)C(O)C(=O)O,Inhibition,Klebsiella pneumoniae,8.46%
same,Inhibition,Candida albicans,4.55%
same,Inhibition,Cryptococcus neoformans,-7.91%
CC1=C(CC(=O)O)c2cc(F)ccc2/C1=C\c1ccc([S+](C)[O-])cc1 (stereo not given),Inhibition,Klebsiella pneumoniae,14.02%
same,Inhibition,Candida albicans,3.98%
same,Inhibition,Cryptococcus neoformans,-1.21%
CCOC(=O)C1=C(C)NC(C)=C(C(=O)OC)C1c1cccc([N+](=O)[O-])c1 (stereo not given) [NITRENDIPINE],Inhibition,Klebsiella pneumoniae,3.96%
same,Inhibition,Candida albicans,3.79%
same,Inhibition,Cryptococcus neoformans,-6.79%
COC1=CC(=O)C[C@@H](C)[C@]12Oc1c(Cl)c(OC)cc(OC)c1C2=O [GRISEOFULVIN],Inhibition,Klebsiella pneumoniae,11.08%
same,Inhibition,Candida albicans,3.42%
same,Inhibition,Cryptococcus neoformans,-0.94%
C[C@@H]1C[C@H]2[C@@H]3C[C@H](F)C4=CC(=O)C(Cl)=C[C@]4(C)[C@@]3(F)[C@@H](O)C[C@]2(C)[C@@]1(O)C(=O)CO [HALOMETASONE],Inhibition,Klebsiella pneumoniae,3.82%
same,Inhibition,Candida albicans,-0.05%
same,Inhibition,Cryptococcus neoformans,-4.6%
CC(=O)OCC(=O)[C@@]12OC(C)(C)O[C@@H]1C[C@H]1[C@@H]3C[C@H](F)C4=CC(=O)C=C[C@]4(C)[C@@]3(F)[C@@H](O)C[C@@]12C [FLUOCINONIDE],Inhibition,Klebsiella pneumoniae,13.39%
same,Inhibition,Candida albicans,-0.27%
same,Inhibition,Cryptococcus neoformans,-0.92%
COc1ccccc1OCC(O)CN1CCN(CC(=O)Nc2c(C)cccc2C)CC1.Cl.Cl (stereo not given) [RANOLAZINE HYDROCHLORIDE],Inhibition,Klebsiella pneumoniae,1.09%
same,Inhibition,Candida albicans,1.45%
same,Inhibition,Cryptococcus neoformans,-5.35%
CC(=O)CCCCn1cnc2c1c(=O)n(C)c(=O)n2C [LOMIFYLLINE],Inhibition,Klebsiella pneumoniae,10.43%
same,Inhibition,Candida albicans,2.63%
same,Inhibition,Cryptococcus neoformans,-0.96%
CC1(C)O[C@@H]2C[C@H]3[C@@H]4CCC5=CC(=O)C=C[C@]5(C)[C@@]4(F)[C@@H](O)C[C@]3(C)[C@]2(C(=O)CO)O1 [TRIAMCINOLONE ACETONIDE],Inhibition,Klebsiella pneumoniae,14.59%
same,Inhibition,Candida albicans,0.96%
same,Inhibition,Cryptococcus neoformans,-5.82%
CSc1ccc2c(c1)N(CCC1CCCCN1C)c1ccccc1S2.Cl (stereo not given) [THIORIDAZINE HYDROCHLORIDE],Inhibition,Klebsiella pneumoniae,9.7%
same,Inhibition,Candida albicans,4.12%
same,Inhibition,Cryptococcus neoformans,4.01%
